The results in this text go back to PubChem BioAssay (Tox21).

A number with no mark means an inactive call. Inconclusive results are not listed. Activity calls are given as the source filed them. Calls come from the whole dose curve.

For assay [1], the target named is Acetylcholinesterase (Homo sapiens) (UniProt P22303). Kind of assay: Acetylcholinesterase (AChE) small molecule antagonists: colormetric cell-based qHTS assay (AID 1347395). Note: nearly all actives have a fitted effect of over 30% in size. Note: potency is the fitted concentration of half-maximal effect. In outline: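 Endogenous AChE of human neuroblastoma SH-SY5Y cells was measured with an Ellman-type DTNB/acetylthiocholine mix. Compound pretreatment lasted 30 min at 37 C; substrate reaction ran 90 min at 37 C.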
For orientation: In qHTS, concentration-response curves come from the screen itself.

Assay [2] has the same target. Kind of assay: Acetylcholinesterase (AChE) small molecule antagonists: enzyme-based qHTS assay (AID 1347397). Note: nearly all actives have a fitted effect of over 55% in size. The following applies: Potency: AChE enzyme activity inhibition; outcome: AChE enzyme activity inhibition. In outline: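 Recombinant human AChE, dispensed at 50 mU/mL, was preincubated with Tox21 10K compounds or DMSO vehicle for 30 min at room temperature. DTNB plus acetylthiocholine was then added, and thiocholine was measured colorimetrically after a further 10 min.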

Assay [3] shares this target. Kind of assay: Acetylcholinesterase (AChE) small molecule antagonists: fluorescence cell-based qHTS assay (AID 1347398). Note: nearly all actives have a fitted effect of over 50% in size. The following applies: Potency: AChE activity; outcome: AChE activity. Put shortly: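 Human SH-SY5Y cells were plated overnight at 37 C, exposed to compound for 30 min at 37 C, 5% CO2, then given acetylthiocholine plus Thiolite Green for 40 min at room temperature; thiocholine fluorescence (Ex/Em 490/520 nm) reports endogenous AChE activity.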

Assay [4] has the same target. Kind of assay: Acetylcholinesterase (AChE) small molecule antagonists: enzyme-based qHTS assay with human liver microsomes (AID 1347399). Note: nearly all actives have a fitted effect of over 60% in size. The following applies: Potency: qHTS inhibition; outcome: qHTS inhibition. Put shortly: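 Recombinant human AChE (50 mU/mL in the enzyme mix) and human liver microsomes (0.25 mg/mL final) were preincubated with compound and NADPH (0.25 mg/mL final) for 30 min at 37 C. Acetylthiocholine/DTNB was then added; thiocholine was read colorimetrically after 10 min at room temperature.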
% is set by controls: 0 for no effect and ±100 for the full control effect.

Chain of Acetylcholinesterase (Homo sapiens) (P22303 whole entry, looked up): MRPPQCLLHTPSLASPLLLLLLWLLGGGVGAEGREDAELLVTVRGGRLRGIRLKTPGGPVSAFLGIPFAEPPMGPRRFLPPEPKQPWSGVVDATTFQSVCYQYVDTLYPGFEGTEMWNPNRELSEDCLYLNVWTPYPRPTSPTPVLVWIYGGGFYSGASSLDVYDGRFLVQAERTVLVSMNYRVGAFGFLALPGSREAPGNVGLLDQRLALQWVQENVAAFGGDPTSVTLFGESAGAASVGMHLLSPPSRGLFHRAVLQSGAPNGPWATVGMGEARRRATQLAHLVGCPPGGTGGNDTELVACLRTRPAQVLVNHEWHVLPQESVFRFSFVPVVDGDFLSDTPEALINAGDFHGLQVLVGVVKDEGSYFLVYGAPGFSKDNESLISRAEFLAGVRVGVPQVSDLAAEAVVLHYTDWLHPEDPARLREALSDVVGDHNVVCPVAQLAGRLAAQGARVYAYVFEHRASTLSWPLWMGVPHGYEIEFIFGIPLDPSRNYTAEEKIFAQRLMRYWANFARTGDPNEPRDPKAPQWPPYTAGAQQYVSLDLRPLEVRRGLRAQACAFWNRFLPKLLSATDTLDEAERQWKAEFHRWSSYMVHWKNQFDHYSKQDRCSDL

Take `OC1(c2ccccc2)CCNCC1`: the Potency result in assay [1] and in assay [2] was “inactive” each time.
Turning to `CS(=O)(=O)c1ccc(-c2cn3ccccc3n2)cc1`, the Potency result in assay [1] and in assay [2] was “inactive” in each case.
Take `O=C(O)/C=C/c1ccc(/C=C/C(=O)O)cc1`: the Potency result in assay [1] and in assay [2] was “inactive” in each case.
Turning to `C=CCN1C[C@H](C(=O)N(CCCN(C)C)C(=O)NCC)C[C@@H]2c3cccc4[nH]cc(c34)C[C@H]21`, the Potency in assay [1] was 34.7 µM (active). Also, in assay [2], the Potency entry is “inactive”.
On to `O=C(Nc1ccccc1)c1ccccc1O`, for which the Potency result in assay [1], in assay [2] and in assay [3] was “inactive” in each case.
As to `CCC[C@@H]1C[C@@H](C(=O)N[C@@H]([C@H]2O[C@H](SC)[C@H](O)[C@@H](O)[C@H]2O)[C@@H](C)O)N(C)C1`, the Potency result in assay [1], in assay [2] and in assay [3] was “inactive” throughout.
Consider `CC(COc1ccccc1)NN` (configuration not stated), for which the Potency entry in assay [1], in assay [2] and in assay [3] was “inactive” in each case.
Take `c1ccc2occc2c1`: the Potency result in assay [1] and in assay [2] was “inactive” each time.
Take `O=C(CS(=O)Cc1ccco1)NC/C=C\COc1cc(CN2CCCCC2)ccn1` (configuration not stated): the Potency in assay [1] is 38.9 µM (active).
On to `Cc1cc(OI)c(C(C)C)cc1-c1cc(C(C)C)c(OI)cc1C`, for which the Potency entry in assay [1], in assay [2] and in assay [3] was “inactive” each time.
Turning to `CSc1ccc2c(c1)C(N1CCN(C)CC1)Cc1ccccc1S2` (configuration not stated), the Potency entry in assay [1] and in assay [2] was “inactive” each time.
Take `O=C1Nc2ccc(Cl)cc2[C@@](C#CC2CC2)(C(F)(F)F)O1`: the Potency entry in assay [1], in assay [2] and in assay [3] was “inactive” each time.
As for `c1ccc(C(O[C@@H]2CCCN(CCc3ccc4c(c3)OCO4)C2)c2ccccc2)cc1`, the Potency entry in assay [1] and in assay [2] was “inactive” in each case.
In the case of `NC(Cc1ccc(Cl)cc1)C(=O)O` (configuration not stated), in assay [1], the activity, negative = inhibition is 1.17% [at 0.435 µM]. Besides, the activity change, negative = inhibition in assay [2] was 0.0464% [at 0.435 µM]; in assay [3], 9.18% [at 0.439 µM].
With `CC(C)(C)c1ccc(OCC2CO2)cc1` (configuration not stated), the Potency result in assay [1], in assay [2] and in assay [3] was “inactive” in each case.
For the compound `CC(C)[N+](C)(C)CC(O)COc1cccc2ccccc12` (configuration not stated), the Potency entry in assay [1], in assay [2] and in assay [3] was “inactive” in each case.
Take `CN1CCCC(CC2c3ccccc3Sc3ccccc32)C1` (configuration not stated): the Potency entry in assay [1] and in assay [2] was “inactive” in each case.
As for `Nc1nnc(-c2ccc([N+](=O)[O-])o2)o1`, the Potency entry in assay [1], in assay [2] and in assay [3] was “inactive” throughout.
Regarding `O[C@@H](CNC[C@H](O)[C@H]1CCc2cc(F)ccc2O1)[C@@H]1CCc2cc(F)ccc2O1`, the Potency entry in assay [1] and in assay [2] was “inactive” throughout.
For `Clc1ccc2nsnc2c1NC1=NCCN1`, the Potency result in assay [1], in assay [2] and in assay [3] was “inactive” in each case.
In the case of `Cc1cc(-c2ccccc2)nnc1NCCN1CCOCC1`, the Potency entry in assay [1] and in assay [2] was “inactive” in each case.
As for `Cc1cc(=O)c2c(O)c3c(O)cc(=O)c4c3c3c(cc(O)c1c23)C(C)(C)C=4O`, the activity, negative = inhibition in assay [1] was 0.337% [at 23.6 µM]. The activity change, negative = inhibition in assay [2] is 2.31% [at 23.6 µM]; in assay [3], 7.09% [at 23.8 µM].
In the case of `COc1ccc2cc(CCC(C)=O)ccc2c1`, the Potency result in assay [1], in assay [2] and in assay [3] was “inactive” throughout.
As to `CC(C)(C)c1ccc(-c2ccc(C(C)(C)C)cc2)cc1`, the Potency entry in assay [1], in assay [2] and in assay [3] was “inactive” in each case.
With `CCCCCCOC(=O)c1ccccc1`, the Potency entry in assay [1], in assay [2] and in assay [3] was “inactive” throughout.
As to `COc1cc(-c2nc(NC(=O)c3cc4cc(C)cc(C)c4n3CC(=O)O)sc2CCC2CCCCC2)c(OC)cc1Cl`, the Potency entry in assay [1], in assay [2] and in assay [3] was “inactive” throughout.
As for `CCc1ccc(O)c(OC)c1`, the Potency result in assay [1], in assay [2] and in assay [3] was “inactive” throughout.
As to `Cc1c(Cl)cccc1Nc1ccccc1C(=O)O`, the Potency entry in assay [1], in assay [2] and in assay [3] was “inactive” each time.
For the compound `CCC(O)C(C)(C)C` (configuration not stated), the Potency result in assay [1], in assay [2] and in assay [3] was “inactive” each time.
As to `O=C(OCC(COC(=O)c1ccccc1)(COC(=O)c1ccccc1)COC(=O)c1ccccc1)c1ccccc1`, the Potency result in assay [1], in assay [2] and in assay [3] was “inactive” in each case.
For `O=C(O)/C=C(\CC(=O)O)C(=O)O`, the Potency result in assay [1], in assay [2] and in assay [3] was “inactive” each time.
Regarding `C=CC(=C)CC/C=C(\C)CCC=C(C)C`, the activity, negative = inhibition in assay [1] was -2.99% [at 23.6 µM]. For the same compound, the activity change, negative = inhibition in assay [2] was 0.554% [at 23.6 µM]; in assay [3], -5.88% [at 23.8 µM].
Regarding `CC(=O)Nc1cc(S(=O)(=O)O)cc2cc(S(=O)(=O)O)c(N=Nc3ccccc3)c(O)c12`, the Potency result in assay [1] and in assay [2] was “inactive” each time.
With `CCOc1ccc(N)c([N+](=O)[O-])c1`, the Potency result in assay [1] and in assay [2] was “inactive” each time.
In the case of `Cc1c(NC(C)C)c(=O)n(-c2ccccc2)n1C`, the Potency entry in assay [1], in assay [2] and in assay [3] was “inactive” throughout.
As to `CC1=C(CC(=O)O)c2cc(F)ccc2/C1=C\c1ccc(S(C)(=O)=O)cc1`, the Potency result in assay [1], in assay [2] and in assay [3] was “inactive” throughout.
On to `Cc1onc(-c2c(Cl)cccc2Cl)c1C(=O)Cl`, for which the Potency result in assay [1] and in assay [2] was “inactive” throughout.
As for `CCCC(=O)OCc1ccccc1`, the Potency entry in assay [1], in assay [2] and in assay [3] was “inactive” in each case.
Take `CCN(CC)c1cccc(C)c1`: the Potency entry in assay [1], in assay [2] and in assay [3] was “inactive” each time.
Consider `Oc1cccc(O)c1O`, for which the Potency result in assay [1], in assay [2], in assay [3] and in assay [4] was “inactive” throughout.
For `SCCSCCS`, the Potency entry in assay [1], in assay [2], in assay [3] and in assay [4] was “inactive” in each case.
As to `OC(CN1CCC(Cc2ccc(F)cc2)CC1)c1ccc(Cl)cc1` (configuration not stated), the Potency entry in assay [1], in assay [2], in assay [3] and in assay [4] was “inactive” in each case.
In the case of `Cc1cccc(C)c1NC(=O)C(C)N` (configuration not stated), the Potency entry in assay [1], in assay [2], in assay [3] and in assay [4] was “inactive” throughout.
With `CC12CCC(C(=O)C1=O)C2(C)C` (configuration not stated), the Potency result in assay [1], in assay [2], in assay [3] and in assay [4] was “inactive” each time.
Regarding `CCCCCCCCCCCCS(=O)(=O)Cl`, the activity, negative = inhibition in assay [1] was -0.822% [at 23.6 µM]. For the same compound, the activity change, negative = inhibition in assay [2] is 0.136% [at 23.6 µM]; in assay [3] it was 0.319% [at 23.8 µM]; in assay [4] it was 0.324% [at 23.6 µM].
Consider `CCC1(CO)COCOC1`, for which the Potency result in assay [1], in assay [2], in assay [3] and in assay [4] was “inactive” throughout.
Turning to `CCCCNc1ccc(C(=O)OCCOCCOCCOCCOCCOCCOCCOCCOCCOC)cc1`, the Potency result in assay [1], in assay [2], in assay [3] and in assay [4] was “inactive” in each case.
With `CO[Si](OC)(c1ccccc1)c1ccccc1`, the Potency result in assay [1], in assay [2], in assay [3] and in assay [4] was “inactive” throughout.
`CC(C)C(C)C`: the Potency result in assay [1], in assay [2], in assay [3] and in assay [4] was “inactive” in each case.
